A selection: hits, their analogues and other compounds. The true share with any hit is near 5.4%.
Marburg entry inh: Marburg virus entry inhibition; Potency, µM (series often up to 37.8 µM), inactives show at the top dose activity change, negative = inhibition, most hits filed as inhibitors; Marburg virus pseudotyped entry inhibition, cell reporter; 300,000 tested, 1.8% active; calls by dose curve; tested in HEK293 cells
Sm TGR block: S. mansoni TGR enzyme inhibition; 360,000 tested, 3% active; Potency, µM (series often up to 114 µM), without a hit: top-dose activity change, negative = inhibition, most hits filed as inhibitors; purified TGR, DTNB reduction, TNB absorbance 405 nm; Q962Y6; active = well fitted inhibition curve with a large enough effect; inconclusive = small, poorly fitted or top-dose-only effect; inactive = no such curve, though single readings can be large or run the other way; also: nearly all actives have a fitted effect of over 60% in size
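Kinetic colorimetric format: TGR-catalysed, NADPH-driven DTNB reduction monitored via TNB absorbance. Enzyme dispensed at 20 nM; compound exposure 15 min at room temperature before reaction start.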
VACV mCherry inh: vaccinia inhibition (mCherry reporter) | AID 720579 | Vaccinia virus mCherry reporter infection, fluorescence | Potency, µM (series often up to 36.5 µM), for the others: top-dose activity change, negative = inhibition, hits mostly inhibitors | 310,000 tested, 0.63% active; calls by dose curve; tested in A549 cells; also: nearly all actives have a fitted effect of over 35% in size
VACV Venus inh: inhibitors of vaccinia virus (Venus reporter); Potency, µM (series often up to 36.5 µM), for the others: top-dose activity change, negative = inhibition, usual class: inhibitors; Vaccinia virus Venus reporter expression, fluorescence; AID 720580; 330,000 tested, 0.46% active; calls by dose curve; tested in A549 cells; also: nearly all actives have a fitted effect of over 30% in size
LASV entry inh: Lassa virus entry inhibition; AID 540256; Lassa virus pseudotype entry inhibition, cell reporter; Potency, µM (doses to about 37.9 µM), for inactives: top-dose activity change, negative = inhibition, actives largely listed as inhibitors; 300,000 tested, 1.2% active; calls by dose curve; tested in HEK293 cells; also: nearly all actives have a fitted effect of over 50% in size
FMDV inh: foot and mouth disease virus antiviral activity; FMDV antiviral cell-based qHTS; Potency, µM (highest dose often 57.9 µM), for the others: at the highest dose activity change, negative = inhibition, usual class: inhibitors; 410,000 tested, 1.2% active; calls by dose curve; tested in HEK293T cells; also: read-out not given here; nearly all actives have a fitted effect of over 45% in size
* hit, by the source's call; [ ] = remark or other dose. % is scaled to controls: 0 for no effect and ±100 for the full control effect; potency is read from the fitted curve at half-maximal effect.

COc1nccnc1NS(=O)(=O)c1ccc(NC(=S)NC(=O)c2cccnc2)cc1 was read as Sm TGR block 20µM* and FMDV inh 17%.
For O=C(CN1C(=O)c2ccccc2S1(=O)=O)c1ccc(OC(F)F)cc1 the results were Marburg entry inh 1.3µM*, Sm TGR block -22%, VACV mCherry inh -9%, VACV Venus inh 2%, LASV entry inh 0.89µM* and FMDV inh inconclusive.
`CN(c1cccc(NC(=O)c2ccc(Cl)c(S(=O)(=O)Nc3ccccc3)c2)c1)S(C)(=O)=O` gave Marburg entry inh 3.7µM*, Sm TGR block 3%, VACV mCherry inh -24%, VACV Venus inh inconclusive, LASV entry inh -24% and FMDV inh 19%.
For O=C(NC(=S)Nc1ccccc1O)c1ccc(-c2ccc(Cl)cc2)o1 the results were Marburg entry inh 11%, Sm TGR block -33%, VACV mCherry inh -27%, VACV Venus inh inconclusive, LASV entry inh 3% and FMDV inh -18%.
CN(Cc1ccccc1)Cc1c(O)ccc2ccccc12 was read as Marburg entry inh inconclusive, Sm TGR block 0.89µM*, VACV mCherry inh -13%, VACV Venus inh -7%, LASV entry inh -31% and FMDV inh 28%.
CCOC(=O)NN=C1C[C@@H](O)[C@@H](O)[C@@H]2[C@H]3C(=O)N(Cc4ccc5c(c4)OCO5)C(=O)[C@@H]3CC[C@@H]12 was read as Marburg entry inh -2%[14.2 µM].
For COc1cccc(-c2nc(CS(=O)CC(=O)NCCc3ccc(C)cc3)c(C)o2)c1 (configuration not stated) the results were Marburg entry inh -4%[46.1 µM], Sm TGR block -15%, VACV mCherry inh inactive, VACV Venus inh -15%, LASV entry inh 8%[46.1 µM] and FMDV inh -8%.
`CC1C/C(=C\c2cccnc2)C(=O)/C(=C/c2cccnc2)C1` (configuration not stated) gave Marburg entry inh 2.1µM*, Sm TGR block inconclusive, VACV mCherry inh inconclusive, VACV Venus inh 8.9µM*, LASV entry inh 2.9µM* and FMDV inh 3.5µM*.
`O=C1NN=C(CSc2n[nH]c(=S)s2)CS1` gave Sm TGR block 40µM*, VACV mCherry inh -1%, VACV Venus inh -16% and FMDV inh 2%.
`CCC(C)(C)n1nnnc1C(C(C)C)N(Cc1ccco1)Cc1cc2cc3c(cc2[nH]c1=O)OCO3` (configuration not stated) gave Marburg entry inh 16µM*, Sm TGR block inconclusive, LASV entry inh 2% and FMDV inh inconclusive.
For C=CCNc1nnc(SC2CC(=O)N(c3ccc(OC)cc3)C2=O)s1 (configuration not stated) the results were Marburg entry inh -8%, Sm TGR block 2.8µM*, VACV mCherry inh -7%, VACV Venus inh -4%, LASV entry inh -45%[14.3 µM] and FMDV inh 7%.
For CC(C)c1ccc(N2C(=O)NC(=O)/C(=C\C=C\c3ccco3)C2=O)cc1 the results were Marburg entry inh inconclusive, Sm TGR block inconclusive, VACV mCherry inh inactive, VACV Venus inh 37%, LASV entry inh inconclusive and FMDV inh inconclusive.
Screening Cc1ccc2nc(SCC(=O)N3CCC4(CC3)CC4C(=O)Nc3ccc(F)c(F)c3)[nH]c2c1 (configuration not stated) returned VACV mCherry inh -6%, VACV Venus inh -8% and FMDV inh -4%.
For COc1cccc(C2CC(=O)Nc3c2c(=O)[nH]c2ncnn32)c1OC (configuration not stated) the results were Marburg entry inh 2%[46.1 µM], Sm TGR block -1%, VACV mCherry inh -6%, VACV Venus inh 6%, LASV entry inh -5%[46.1 µM] and FMDV inh -7%.
CCOC(=O)c1c(SCC(=O)Nc2nc3ccc(C)cc3s2)nc(=O)[nH]c1C was read as Sm TGR block -2%, VACV mCherry inh -12%, VACV Venus inh -12%, LASV entry inh -1%[46.1 µM] and FMDV inh 2%.
Screening COC(=O)N1C(=O)[C@@](c2ccc(OC)cc2)(C(C)C)N1C(=O)OC returned Sm TGR block 28µM*, VACV mCherry inh inconclusive, VACV Venus inh inconclusive and FMDV inh inconclusive.
